# According to PubChem BioAssay (NCI):
# About 83,000 compounds went through this panel and 20% of them were active in at least one assay; those are over-represented in the sample as a whole.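 Interpretation: 100, growth as untreated; towards 0, rising growth inhibition; 0, no net growth; 0 to -100, cell death. Compounds scoring below 10 were considered active.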 Activity calls are given as the source filed them.
# Test system: HL-60(TB) leukemia
# Test: NCI-60 one-dose screen, 48 h (100 = growth as untreated, 0 = no growth, -100 = all killed)
# Conditions: 10 µM unless noted
row,SMILES,growth
1,CCOC(=O)/C=C1\S/C(=N\Nc2cc(=O)[nH]c3ccccc23)N(c2ccccc2)C1=O,99.1% (inactive)
2,Nc1c(C(=O)Nc2ccncc2)sc2nc3c(cc12)CCCCC3,55.5% (inactive)
3,COC(=O)c1c(C)nc(C)c2c1C(=O)C=C(NCc1ccccc1)C2=O,81.8% (inactive)
4,Fc1cccc(-c2ccc3c(c2)C2(CCNCC2)CN3)c1,108% (inactive)
5,COc1ccc(C(=O)COc2cccc(/C=C3\CSc4ccc(Cl)cc4C3=O)c2)cc1,81.8% (inactive)
6,Cc1ccc(S(=O)(=O)N/N=C2\CCCc3ccccc32)cc1,80.4% (inactive)
7,COc1ccc(-c2cc(-c3cc(OC)ccc3OC)nc(N)c2C#N)cc1,90.4% (inactive)
8,O=C(Nc1ccccc1)Nc1ccc(C(=O)/C=C/c2ccc(N3CCCC3)cc2)cc1,35.2% (inactive)
9,Nc1ccc(N(O)/C=C2\C=CC=CC2=O)cc1N,73.2% (inactive)
10,O=C1Nc2ccccc2/C1=C\c1ccccc1O,75.2% (inactive)
11,O=C(Nc1ccc(I)cc1F)c1cc(I)ccc1O,-25.2% (active)
12,CN1Cn2c(ccc2C(F)(F)F)C(=O)CS1(=O)=O,108% (inactive)
13,COc1ccc2c(c1)c(-c1nn3cc(-c4cccs4)nc3s1)cn2C,82.7% (inactive)
14,CCN1C(=O)N(CC)C2C1NN=c1s/c(=C\c3ccccc3F)c(=O)n12 (stereo not given),-48.1% (active)
15,COc1cc2c(cc1OC)-c1ccc3cc4c(cc3c1N(CCCn1ccnc1)C2)OCO4,3.45% (active)
16,C/C(=C(/c1ccccc1)c1ccc(N2C(=O)c3cccc4c(N5CCN(C)CC5)ccc(c34)C2=O)cc1)c1ccccc1,99.3% (inactive)
17,COc1ccc(Nc2nc(SC)nc(-c3cccc([N+](=O)[O-])c3)c2C#N)cc1,112% (inactive)
18,COc1ccc(-c2nc3ccc(-c4nc5ccc(N6CCN(c7ccc(F)cc7)CC6)cc5[nH]4)cc3[nH]2)cc1OC,46.5% (inactive)
19,COc1ccc(/C(Cl)=N/N=C(\Cl)c2cc(OC)c(OC)c(OC)c2)cc1OC(C)=O,81.2% (inactive)
20,O=C1CCC(=O)N1Cc1ccccc1,102% (inactive)

row,SMILES,growth
1,O=c1ccn(C2CC(O)C(O)C(CO)O2)c(=O)[nH]1 (stereo not given),90.4% (inactive)
2,CC(=O)c1c(C)[nH]c(-c2nc3ccc(N4CCN(C)CC4)cc3[nH]2)c1-c1ccc2c(c1)OCCO2,-0.621% (active)
3,COc1cccc(/C=C2\COc3ccc(O)cc3C2=O)c1,-20.1% (active)
4,COc1ccc(-c2nc(N)n(C(=S)Nc3ccccc3)n2)cc1,96.4% (inactive)
5,CCN(CC)Cc1cc(Nc2ccnc3cc(Cl)ccc23)cc(-c2ccc(Cl)cc2)c1O,51.3% (inactive)
6,O=C(/C=C1\C(=O)N(Cc2ccc([N+](=O)[O-])cc2)c2ccccc21)c1ccc(OCCN2CCCCC2)cc1,-50.6% (active)
7,C=C1CCC2C(C)(CO)C(O)CCC2(C)C1C/C=C1/C(=O)OCC1O/C=C/c1ccccc1 (stereo not given),7.31% (active)
8,O=C(COc1ccc(/C=C2\Oc3ccc4ccccc4c3C2=O)cc1)c1ccc(Cl)cc1,86.5% (inactive)
9,COCCc1n(Cc2ccc3ccccc3c2)c2ccccc2[n+]1Cc1ccc2ccccc2c1,-62.4% (active)
10,COC(=O)c1cc(Br)ccc1O,97.8% (inactive)
11,Nc1c(C(=O)Nc2ccccc2Cl)sc2nc3c(cc12)C(=O)CCC3,67.1% (inactive)
12,COc1ccc(C2=NOC(CC(=O)N(CCO)CCO)C2)cc1OC1CCCC1 (stereo not given),110% (inactive)
13,CC(C)C(=O)Nc1n[nH]c2cc(-c3cccc(NS(=O)(=O)C4CC4)c3)ccc12,64.3% (inactive)
14,Cc1nc2ccccc2c(/C=C/c2ccccc2)c1C(=O)/C=C/c1ccccc1,23.1% (inactive)
15,CCCCCC(=O)Oc1ccc(/C(=C(\C)c2ccccc2)c2ccc(OCCN(CC)CC)cc2)cc1,33.9% (inactive)
16,O=C1NC(=S)N[C@H]1CC(=O)n1cnc2ccccc21,109% (inactive)
17,CC/C=C\C/C=C/C=C1/C(=O)C=C[C@@H]1C/C=C\CCCC(=O)OC,8.98% (active)
18,COc1cc(N)c2ncccc2c1SC,107% (inactive)
19,NC(=Nc1nc(-c2ccccn2)cc2ccccc12)c1ccccn1,-30.6% (active)
20,FC(F)(F)c1cccc([Si](F)(c2cccc(C(F)(F)F)c2)c2cccc(C(F)(F)F)c2)c1,80.5% (inactive)
